Screening results as filed in PubChem BioAssay.
Mtb betalactam: beta-lactam sensitization of Mtb H37Rv; M. tuberculosis H37Rv growth with meropenem, percent inhibition; inhibition, % at 25 µM; hit rate 0.27% among 330,000; call rule not given here;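 note: growth measured after seven days incubation then overnight dye step; 0% = bacteria only wells and 100% = bacteria with antibiotic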
UGM FP inh: blocks M. tuberculosis UGM enzyme; P9WIQ1; purified UGM, fluorescence polarization probe displacement; AID 504406; hit rate 0.06% among 320,000; inhibition, % at 10 µM; in the data active = inhibition above about 10%, passing the limit was not always enough; inconclusive = no clear call, values can overlap the other calls
FadD28 binding: M. tuberculosis FadD28 bisubstrate binding inhibition; hit rate 0.22% among 360,000; inhibition, % at 12.5 µM; AID 588549; FadD28 bisubstrate probe binding, fluorescence polarization; in the data active = inhibition above about 8.5%, passing the limit was not always enough; inconclusive = no clear call, values can overlap the other calls
Rv3671c protease: Rv3671c (M. tuberculosis) protease inhibition; P9WHR9; inhibition, % at 5.96 µM; hit rate 0.048% among 320,000; AID 2606; in the data active = inhibition above about 38%;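 note: extracellular domain of Rv3671c used as enzyme; 0% = enzyme with DMSO and 100% = no enzyme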
Target sequence (P9WHR9 whole entry, looked up, the tested form may be a part): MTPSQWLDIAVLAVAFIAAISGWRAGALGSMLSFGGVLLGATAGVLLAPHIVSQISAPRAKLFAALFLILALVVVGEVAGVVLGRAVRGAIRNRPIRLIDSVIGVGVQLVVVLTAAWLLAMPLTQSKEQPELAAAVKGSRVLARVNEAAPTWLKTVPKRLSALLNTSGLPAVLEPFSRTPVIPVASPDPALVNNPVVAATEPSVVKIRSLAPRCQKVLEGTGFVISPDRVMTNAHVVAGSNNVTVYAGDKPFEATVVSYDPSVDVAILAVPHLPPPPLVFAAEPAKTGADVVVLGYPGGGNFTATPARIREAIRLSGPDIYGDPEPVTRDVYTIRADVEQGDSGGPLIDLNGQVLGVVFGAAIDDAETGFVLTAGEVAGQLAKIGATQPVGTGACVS
FBA Mtb inh: inhibits M. tuberculosis FBA enzyme; P9WQA3; purified M. tuberculosis FBA, fluorescence read-out; inhibition, % at 1 µM; hit rate 2.3% among 360,000; AID 588726;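 note: 0% = vehicle and 100% = reference inhibitor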
GDH-TPI counter-1: counter-screen for M. tuberculosis FBA inhibitors: GDH-TPI coupled enzymes; hit rate 1.2% among 360,000; inhibition, % at 4.8 µM; GDH-TPI coupled enzyme counterscreen, NADH absorbance; in the data active = inhibition above about 30%;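 note: 0% = DMSO wells and 100% = wells lacking the enzyme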
Mtb FBA confirm: confirmation of M. tuberculosis fructose-bisphosphate aldolase inhibitors | inhibition, % at 1 µM | purified M. tuberculosis FBA, fluorescence read-out | shares compounds with FBA Mtb inh | AID 651616 | hit rate 78% among 5,600;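 note: 0% = vehicle wells and 100% = reference inhibitor wells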
GDH-TPI counter-2: counter-screen for M. tuberculosis FBA inhibitors: GDH-TPI coupled enzyme inhibition | shares compounds with FBA Mtb inh | GDH-TPI coupled enzyme counterscreen, fluorescence | inhibition, % at 1 µM | hit rate 81% among 5,600; in the data active = inhibition above about 10%
Numbers without * were called inactive; ? = inconclusive; nt = not tested or not shown; + = active, no number. Hits are enriched below; roughly 3.7% of the tested compounds scored in any of these assays. Cut-off read from the data, not from the text of the source, unless noted: active = inhibition above about 27%; inactive = the rest.

SMILES	Mtb betalactam	UGM FP inh	FadD28 binding	Rv3671c protease	FBA Mtb inh	GDH-TPI counter-1	Mtb FBA confirm	GDH-TPI counter-2
COc1cccc2[nH]c3c(Cl)ncnc3c12	-13	0	0	8	41*	11	163*	144*
CCN(CC)CCOC(=O)c1ccc(NC(=O)CCCN2C(=O)/C(=C/c3cccs3)SC2=S)cc1	69	0	-2	nt	-3	5	nt	nt
O=C(CCC(=O)N(CC(=O)NC1CCCCC1)Cc1ccccc1)Nc1ccccn1	1	0	-2	7	-3	-8	nt	nt
Cc1ccccc1NC(=O)c1cc(-c2ccco2)nc2ccccc12	nt	nt	-3	nt	5	12	nt	nt
COc1cc(OC)c(C2Nc3ccccc3NC3=C2C(=O)CC(C)(C)C3)cc1OC (stereo unspecified)	-5	2	-4	7	1	7	nt	nt
CCN1CCCC1CNC(=O)c1cc2c(OC)cccc2[nH]1 (stereo unspecified)	-4	0	-3	3	30*	-1	61*	34*
COc1ccc(S(=O)(=O)Oc2cccc(/C=N/N=C3/NC(=O)C(CC(=O)O)S3)c2)cc1 (stereo unspecified)	-2	3	-5	11	0	11	nt	nt
N#Cc1cccc(NC(=O)c2cc(C3CCCCN3C(=O)c3ccccn3)on2)c1 (stereo unspecified)	nt	nt	-4	nt	-4	-2	nt	nt
COc1cccc(-c2cc(C(=O)NC3CC3)c3ccccc3n2)c1	1	-2	nt	5	-1	10	nt	nt
CCOC(=O)c1cc(-c2ccc(Cl)cc2)nc2c1c(=O)[nH]c(=O)n2CCOC	-5	2	-3	7	53*	7	68*	46*
COCCCn1c(CCC(=O)O)ccc1-c1cccs1	-12	-1	0	5	34*	3	34*	26*
COc1ccc2oc(C(=O)OCC(=O)N3CCCC(C)C3)c(C)c2c1 (stereo unspecified)	5	-2	-2	2	63*	6	61*	55*
COc1ccc(-c2nn(-c3ccccc3)cc2C(=O)N2CCN(S(=O)(=O)c3cccc(F)c3)CC2)cc1	11	0	2	-12	-2	4	nt	nt
CCOC(=O)N1CCC(NC(=O)c2ccc3c(c2)N(Cc2ccccc2)CCS3)CC1	4	1	-3	-3	28*	0	65*	62*
O=C1CC(c2ccc3c(c2)OCCO3)Oc2ccc([N+](=O)[O-])cc21 (stereo unspecified)	8	3	-3	-5	-5	8	nt	nt
COc1ccc(N2CC(C(=O)N[C@@H](C)C(=O)NCCc3ccccc3)CC2=O)cc1 (stereo partly specified)	4	-2	-3	6	0	-7	nt	nt
COc1ccc2c(c1OC)c(=O)n1c3ccc(OC(C)C(=O)NCCN4CCOCC4)cc3c3ccnc2c31 (stereo unspecified)	2	0	-6	-7	91*	6	84*	68*
CCOCCCn1c(=N)c(C(=O)NCc2ccc3c(c2)OCO3)cc2c(=O)n3cccc(C)c3nc21	50	4	-2	-8	6	10	nt	nt
CCC(C)Sc1cccc(-c2nc3ccccn3c2NCc2ccccc2)c1 (stereo unspecified)	9	1	0	1	32*	5	113*	91*
CC(=O)Nc1ccc(S(=O)(=O)Nc2cccc(-c3csc(C)n3)c2)cc1	7	0	-2	-1	2	3	nt	nt
Cn1c(=O)c2cc(NC(=O)Nc3cccnc3)ccc2n1-c1ccc(C(C)(C)C)cc1	nt	nt	-3	nt	31*	5	27	14*
COc1ccc(NC(=O)C2Cc3c(-c4ccc5c(c4)OCO5)ccnc3O2)cc1 (stereo unspecified)	nt	nt	-3	nt	46*	-1	21	12*
CCN1C(=O)[C@H]2[C@@H](c3ccc(-c4ccc(OC)cc4)cc3)N[C@@](C)(C(=O)OC)[C@H]2C1=O	-6	2	0	-3	100*	13	135*	94*
Cc1c(C)c2ccc(OCC(=O)NC3CCN(Cc4ccccc4)CC3)c(C)c2oc1=O	-2	0	-2	0	38*	7	60*	48*
COc1ccccc1CC(=O)Nc1ccc(-c2nnc(-c3ccco3)o2)cc1	-5	-1	-3	-11	83*	18	51*	42*
